According to PubChem BioAssay (EPA / NIEHS):
Records with an inconclusive call do not appear. Calls of active or inactive are those of the source. Rule for the calls, unless noted: active = hit-call score of the fitted dose curve at least 0.9, where 1 is the maximum; inconclusive = response in the unintended direction; inactive = score below 0.9.

Tests used:
[1] = molecular target: human Peroxisome Proliferator-activated Receptor alpha (PPARa), PPARA (gene 5465) (UniProt Q07869); assay: ATG_PPARa_TRANS: Attagene TRANS-FACTORIAL HepG2 Assay for human Peroxisome Proliferator-activated Receptor alpha (PPARa) (AID 2283001);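 for AC50: potency for gain of reporter signal over DMSO so agonist or activator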
human Peroxisome Proliferator-activated Receptor alpha (PPARa), PPARA (gene 5465), sequence (Q07869 whole entry, looked up, the tested form may be a part): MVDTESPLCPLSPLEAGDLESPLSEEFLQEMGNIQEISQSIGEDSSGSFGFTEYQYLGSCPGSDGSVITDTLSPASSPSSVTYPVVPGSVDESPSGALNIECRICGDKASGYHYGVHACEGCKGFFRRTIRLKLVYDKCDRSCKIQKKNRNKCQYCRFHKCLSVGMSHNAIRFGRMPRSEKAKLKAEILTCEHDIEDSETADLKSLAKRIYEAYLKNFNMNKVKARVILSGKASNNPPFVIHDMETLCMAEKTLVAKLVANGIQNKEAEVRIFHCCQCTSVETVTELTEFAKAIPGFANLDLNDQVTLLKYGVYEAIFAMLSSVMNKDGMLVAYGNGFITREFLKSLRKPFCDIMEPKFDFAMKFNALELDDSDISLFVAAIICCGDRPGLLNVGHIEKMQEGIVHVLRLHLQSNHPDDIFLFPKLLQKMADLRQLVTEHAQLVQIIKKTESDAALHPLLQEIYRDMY
Method in brief: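 HepG2 cells transiently transfected with multiplexed GAL4-UAS reporters driven by exogenous chimeric NR-Gal4 proteins; reporter mRNA measured after 24 h dosing. Read-out by RT-PCR, 6-FAM labelling, HpaI digestion and capillary electrophoresis; gain of signal versus DMSO.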

[2] = molecular target: human Peroxisome Proliferator-activated Receptor delta (PPARd), PPARD (gene 5467) (UniProt Q03181); assay: ATG_PPARd_TRANS: Attagene TRANS-FACTORIAL HepG2 Assay for human Peroxisome Proliferator-activated Receptor delta (PPARd) (AID 2283002)
Method in brief: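 Fluorescence from capillary electrophoresis of labelled RT-PCR reporter fragments gives the signal; DMSO sets baseline. Cells: HepG2 transiently carrying GAL4-UAS reporter units plus chimeric nuclear receptor-Gal4 proteins, exposed to chemicals for 24 h.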

[3] = read-out: Intercellular Adhesion Molecule 1 (ICAM1), ICAM1 (gene 3383); assay: BSK_3C_ICAM1: BioMAP Diversity Plus: 3C Assay for Intercellular Adhesion Molecule 1 (ICAM1) Biomarker Activity (AID 2283003; active = hit-call score of the fitted dose curve at least 0.9, where 1 is the maximum; inactive = score below 0.9); settings: primary human endothelial cells (HUVEC); actives raise or lower the signal
Method in brief: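 HUVEC primary cells stimulated under 3C conditions; ICAM1 measured by ELISA 24 h after compound dosing. Curves fitted bidirectionally against the DMSO baseline. Overt cytotoxicity checked by SRB staining of parallel cultures.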

[4] = molecular target: human Retinoic Acid Receptor beta (RARb), RARB (gene 5915) (UniProt P10826); assay: ATG_RARb_TRANS: Attagene TRANS-FACTORIAL HepG2 Assay for human Retinoic Acid Receptor beta (AID 2283004)
human Retinoic Acid Receptor beta (RARb), RARB (gene 5915), sequence (P10826 whole entry, looked up): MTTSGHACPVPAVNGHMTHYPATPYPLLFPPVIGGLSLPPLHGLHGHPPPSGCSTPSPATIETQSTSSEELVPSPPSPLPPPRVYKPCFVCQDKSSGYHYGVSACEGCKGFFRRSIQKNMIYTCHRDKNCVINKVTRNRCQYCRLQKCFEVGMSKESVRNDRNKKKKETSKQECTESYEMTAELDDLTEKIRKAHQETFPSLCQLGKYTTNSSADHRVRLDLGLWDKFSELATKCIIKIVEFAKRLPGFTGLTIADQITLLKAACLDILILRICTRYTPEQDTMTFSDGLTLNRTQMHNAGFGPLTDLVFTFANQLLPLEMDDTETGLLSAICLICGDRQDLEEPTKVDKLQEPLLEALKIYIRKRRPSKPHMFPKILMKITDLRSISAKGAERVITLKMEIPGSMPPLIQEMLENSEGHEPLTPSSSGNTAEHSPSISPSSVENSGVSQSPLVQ
Method in brief: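 Transient transfection of HepG2 with multiple reporter units → chemical dosing, 24 h → total RNA isolation → RT with oligo(dT) → reporter-specific PCR, 6-FAM primer extension, HpaI digest → capillary electrophoresis. Positive direction vs DMSO control.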

[5] = molecular target: Retinoic acid receptor alpha (Homo sapiens) (UniProt P10276); assay: ATG_RARa_TRANS: Attagene TRANS-FACTORIAL HepG2 Assay for human Retinoic Acid Receptor alpha (RARa) (AID 2283005)
Retinoic acid receptor alpha (Homo sapiens), sequence (P10276 whole entry, looked up, the tested form may be a part): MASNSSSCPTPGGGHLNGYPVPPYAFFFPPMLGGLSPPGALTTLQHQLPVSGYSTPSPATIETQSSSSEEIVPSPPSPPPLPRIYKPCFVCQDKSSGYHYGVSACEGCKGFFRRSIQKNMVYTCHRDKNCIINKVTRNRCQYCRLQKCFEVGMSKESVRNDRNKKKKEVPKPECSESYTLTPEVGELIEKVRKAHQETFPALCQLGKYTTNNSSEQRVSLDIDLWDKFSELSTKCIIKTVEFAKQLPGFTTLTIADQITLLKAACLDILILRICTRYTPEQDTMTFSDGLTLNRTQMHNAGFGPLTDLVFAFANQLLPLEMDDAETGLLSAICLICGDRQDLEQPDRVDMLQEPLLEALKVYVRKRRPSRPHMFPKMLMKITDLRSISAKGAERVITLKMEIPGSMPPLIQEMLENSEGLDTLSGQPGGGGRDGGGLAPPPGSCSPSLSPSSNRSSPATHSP
Method in brief: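 HepG2 transiently transfected with multiplex GAL4-UAS reporter units including a human RARa–GAL4 chimera; 24 h compound exposure. Reporter mRNA quantified by RT-PCR, 6-FAM labeling and capillary electrophoresis; gain of signal versus DMSO.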

[6] = molecular target: Peroxisome proliferator-activated receptor gamma (Homo sapiens) (UniProt P37231); assay: ATG_PPARg_TRANS: Attagene TRANS-FACTORIAL HepG2 Assay for human Peroxisome Proliferator-activated Receptor-gamma (PPARg) (AID 2283007)
Peroxisome proliferator-activated receptor gamma (Homo sapiens), sequence (P37231 whole entry, looked up, the tested form may be a part): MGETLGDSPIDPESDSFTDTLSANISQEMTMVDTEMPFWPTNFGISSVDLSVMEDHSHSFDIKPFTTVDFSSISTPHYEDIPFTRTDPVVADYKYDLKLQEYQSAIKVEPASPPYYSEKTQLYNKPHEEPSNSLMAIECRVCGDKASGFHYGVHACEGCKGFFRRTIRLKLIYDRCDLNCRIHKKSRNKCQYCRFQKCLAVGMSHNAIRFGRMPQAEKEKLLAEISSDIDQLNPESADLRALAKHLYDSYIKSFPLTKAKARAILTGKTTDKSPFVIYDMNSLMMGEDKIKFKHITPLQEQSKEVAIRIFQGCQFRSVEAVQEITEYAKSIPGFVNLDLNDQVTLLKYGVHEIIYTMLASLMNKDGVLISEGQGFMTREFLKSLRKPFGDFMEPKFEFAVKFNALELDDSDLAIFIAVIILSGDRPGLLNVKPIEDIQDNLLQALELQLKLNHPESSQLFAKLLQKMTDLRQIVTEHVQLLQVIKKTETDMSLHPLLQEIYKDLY
Method in brief: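 Gain-of-signal endpoint relative to DMSO, derived from reporter mRNA levels quantified by RT-PCR and capillary electrophoresis. Cells were HepG2 transiently expressing a chimeric NR-Gal4 construct with GAL4-UAS reporters, exposed to chemicals for 24 h.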

[7] = molecular target: Nuclear receptor subfamily 1 group I member 2 (Homo sapiens) (UniProt O75469); assay: ATG_PXR_TRANS: Attagene TRANS-FACTORIAL HepG2 Assay for human Pregnane X Receptor (PXR) (AID 2283008)
Method in brief: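 HepG2 cells transiently transfected with GAL4-UAS reporter units and PXR-Gal4 chimera, exposed 24 h. Reporter mRNA quantified by RT-PCR, fluorescent labelling, HpaI digestion and capillary electrophoresis; gain of signal vs DMSO.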

[8] = molecular target: human Retinoic Acid Receptor gamma (RARg), RARG (gene 5916) (UniProt P13631); assay: ATG_RARg_TRANS: Attagene TRANS-FACTORIAL HepG2 Assay for human Retinoic Acid Receptor gamma (RARg) (AID 2283009)
Method in brief: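 HepG2 transiently transfected with GAL4-UAS reporter units and chimeric NR-Gal4 constructs; 24 h compound exposure. Reporter mRNA quantified by RT-PCR, FAM labeling, HpaI digestion and capillary electrophoresis; gain-of-signal versus DMSO.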

[9] = molecular target: human Retinoid X Receptor beta (RXRb), RXRB (gene 6257) (UniProt P28702); assay: ATG_RXRb_TRANS: Attagene TRANS-FACTORIAL HepG2 Assay for human Retinoid X Receptor beta (RXRb) (AID 2283013)
human Retinoid X Receptor beta (RXRb), RXRB (gene 6257), sequence (P28702 whole entry, looked up, the tested form may be a part): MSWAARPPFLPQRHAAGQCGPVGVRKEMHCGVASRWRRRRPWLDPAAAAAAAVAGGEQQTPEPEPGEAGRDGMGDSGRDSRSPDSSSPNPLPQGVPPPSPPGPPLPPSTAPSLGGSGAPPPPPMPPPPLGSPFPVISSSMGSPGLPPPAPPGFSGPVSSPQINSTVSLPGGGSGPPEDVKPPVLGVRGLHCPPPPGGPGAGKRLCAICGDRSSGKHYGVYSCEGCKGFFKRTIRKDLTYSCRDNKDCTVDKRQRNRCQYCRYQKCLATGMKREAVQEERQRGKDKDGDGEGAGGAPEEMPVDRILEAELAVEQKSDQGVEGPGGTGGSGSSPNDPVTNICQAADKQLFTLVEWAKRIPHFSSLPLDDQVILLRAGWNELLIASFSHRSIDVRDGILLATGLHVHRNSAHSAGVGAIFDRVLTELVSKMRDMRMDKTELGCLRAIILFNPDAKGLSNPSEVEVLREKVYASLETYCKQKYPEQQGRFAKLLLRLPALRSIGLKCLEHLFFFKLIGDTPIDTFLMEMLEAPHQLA
Method in brief: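 HepG2 cells were transiently transfected with multiplexed GAL4-UAS reporters and a chimeric RXRb-Gal4 construct, then exposed for 24 h. Reporter mRNA was quantified by RT-PCR, FAM labeling, HpaI digestion and capillary electrophoresis; gain of signal was scored against DMSO.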

[10] = read-out: E-selectin (Homo sapiens) (UniProt P16581); assay: BSK_3C_Eselectin: BioMAP Diversity Plus: 3C Assay for Eselectin Biomarker Activity (AID 2283015; active = hit-call score of the fitted dose curve at least 0.9, where 1 is the maximum; inactive = score below 0.9); settings: primary human endothelial cells (HUVEC); actives raise or lower the signal
Method in brief: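 ELISA read-out of E-selectin on endothelial monolayers after 24 h chemical treatment. Human umbilical vein primary cells served as the system, with DMSO defining baseline activity for bidirectional fitting.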

[11] = read-out: Interleukin-1 alpha (IL1a), IL1A (gene 3552); assay: BSK_BE3C_IL1a: BioMAP Diversity Plus: BE3C Assay for Interleukin-1 alpha (IL1a) Biomarker Activity (AID 2283016; active = hit-call score of the fitted dose curve at least 0.9, where 1 is the maximum; inactive = score below 0.9); settings: primary human bronchial epithelial cells; actives raise or lower the signal
Method in brief: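 Human primary bronchial epithelial cells, 24 h chemical exposure; IL-1a quantified by ELISA, fitted bidirectionally against DMSO. Cytotoxicity assessed in parallel by SRB total-protein staining at the time of measurement.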

[12] = read-out: Monocyte Chemoattractant Protein-1 (MCP1), CCL2 (gene 6347); assay: BSK_3C_MCP1: BioMAP Diversity Plus: 3C Assay for Monocyte Chemoattractant Protein-1 (MCP1) Biomarker Activity (AID 2283017; active = hit-call score of the fitted dose curve at least 0.9, where 1 is the maximum; inactive = score below 0.9); settings: primary human endothelial cells (HUVEC); actives raise or lower the signal
Method in brief: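 ELISA read-out of MCP-1 from human umbilical vein endothelial cell cultures harvested 24 h post-dosing. Gain or loss of signal was fitted relative to DMSO.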

[13] = read-out: Monocyte Chemoattractant Protein-1 (MCP1), CCL2 (gene 6347); assay: BSK_4H_MCP1: BioMAP Diversity Plus: 4H Assay for Monocyte Chemoattractant Protein-1 (MCP1) Biomarker Activity (AID 2283018; active = hit-call score of the fitted dose curve at least 0.9, where 1 is the maximum; inactive = score below 0.9); settings: primary human endothelial cells (HUVEC); actives raise or lower the signal
Method in brief: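 Human umbilical vein endothelial cells (4H system) exposed to chemicals for 24 h in 96-well format. MCP-1 measured by ELISA; bidirectional fitting against DMSO, with SRB total-protein staining in parallel cultures for cytotoxicity.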

[14] = read-out: Human Leukocyte Antigen - DR isotype (HLADR), HLA-DRA (gene 3122); assay: BSK_3C_HLADR: BioMAP Diversity Plus: 3C Assay for Human Leukocyte Antigen - DR isotype (HLADR) Biomarker Activity (AID 2283019; active = hit-call score of the fitted dose curve at least 0.9, where 1 is the maximum; inactive = score below 0.9); settings: primary human endothelial cells (HUVEC); actives raise or lower the signal
Method in brief: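 ELISA readout of surface HLA-DR on human umbilical vein endothelium, taken 24 h after chemical treatment. Gain- and loss-of-signal were both fitted relative to DMSO.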

[15] = read-out: Interleukin-8 (IL8), CXCL8 (gene 3576); assay: BSK_3C_IL8: BioMAP Diversity Plus: 3C Assay for Interleukin-8 (IL8) Biomarker Activity (AID 2283020; active = hit-call score of the fitted dose curve at least 0.9, where 1 is the maximum; inactive = score below 0.9); settings: primary human endothelial cells (HUVEC); actives raise or lower the signal
Method in brief: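 Primary human umbilical vein endothelial cells were dosed for 24 h. IL-8 was quantified by ELISA and fitted bidirectionally against DMSO. Cytotoxicity was assessed in parallel cultures by SRB staining at 560 nm.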

[16] = molecular target: Retinoic acid receptor RXR-alpha (Homo sapiens) (UniProt P19793); assay: ATG_RXRa_TRANS: Attagene TRANS-FACTORIAL HepG2 Assay for human Retinoid X Receptor alpha (RXRa) (AID 2283012)
Retinoic acid receptor RXR-alpha (Homo sapiens), sequence (P19793 whole entry, looked up, the tested form may be a part): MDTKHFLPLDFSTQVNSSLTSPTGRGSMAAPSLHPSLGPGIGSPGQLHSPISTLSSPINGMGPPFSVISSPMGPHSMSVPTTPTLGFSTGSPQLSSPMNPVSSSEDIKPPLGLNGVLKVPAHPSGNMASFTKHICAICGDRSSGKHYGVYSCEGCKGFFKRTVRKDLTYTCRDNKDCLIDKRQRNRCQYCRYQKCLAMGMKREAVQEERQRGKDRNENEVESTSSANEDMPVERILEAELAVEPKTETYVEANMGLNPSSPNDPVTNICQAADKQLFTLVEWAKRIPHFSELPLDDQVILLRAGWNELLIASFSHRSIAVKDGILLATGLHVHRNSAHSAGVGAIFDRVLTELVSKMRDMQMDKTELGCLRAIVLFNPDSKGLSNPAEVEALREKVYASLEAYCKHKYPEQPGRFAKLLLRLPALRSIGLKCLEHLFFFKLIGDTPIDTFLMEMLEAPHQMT
Method in brief: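 HepG2 cells transiently transfected with GAL4-UAS reporter units and chimeric RXRa-Gal4 protein, treated 24 h. Reporter mRNA measured by RT-PCR, fluorescent labelling, HpaI digestion and capillary electrophoresis. Induction fitted against DMSO.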

[17] = molecular target: human RAR-related Orphan Receptor gamma (RORg), RORC (gene 6097) (UniProt P51449); assay: ATG_RORg_TRANS: Attagene TRANS-FACTORIAL HepG2 Assay for human RAR-related Orphan Receptor gamma (RORg) (AID 2283011)
human RAR-related Orphan Receptor gamma (RORg), RORC (gene 6097), sequence (P51449 whole entry, looked up, the tested form may be a part): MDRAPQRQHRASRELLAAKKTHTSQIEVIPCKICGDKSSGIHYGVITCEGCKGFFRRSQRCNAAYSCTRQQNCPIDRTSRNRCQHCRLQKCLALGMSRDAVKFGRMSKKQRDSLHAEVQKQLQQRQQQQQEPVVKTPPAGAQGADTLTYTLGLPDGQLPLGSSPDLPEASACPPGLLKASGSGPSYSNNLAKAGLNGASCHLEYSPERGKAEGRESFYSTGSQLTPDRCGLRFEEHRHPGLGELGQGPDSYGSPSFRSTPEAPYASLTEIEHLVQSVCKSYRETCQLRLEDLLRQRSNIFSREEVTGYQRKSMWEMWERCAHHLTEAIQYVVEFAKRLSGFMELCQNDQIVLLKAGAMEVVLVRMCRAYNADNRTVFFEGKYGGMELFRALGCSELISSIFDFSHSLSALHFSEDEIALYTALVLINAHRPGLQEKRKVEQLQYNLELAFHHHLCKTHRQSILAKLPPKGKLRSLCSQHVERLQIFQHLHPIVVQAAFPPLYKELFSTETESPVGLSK
Method in brief: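 First, HepG2 liver cells were transfected with GAL4-UAS-driven reporter constructs and the RORg-Gal4 fusion. Next, they were treated with chemical for 24 h. Finally, reporter mRNA was quantified by RT-PCR and capillary electrophoresis, with upward activity fitted against DMSO.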

[18] = molecular target: human Thyroid Receptor alpha (THRa1), THRA (gene 7067) (UniProt P10827); assay: ATG_THRa1_TRANS: Attagene TRANS-FACTORIAL HepG2 Assay for human Thyroid Receptor alpha (THRa1) (AID 2283014)
human Thyroid Receptor alpha (THRa1), THRA (gene 7067), sequence (P10827 whole entry, looked up, the tested form may be a part): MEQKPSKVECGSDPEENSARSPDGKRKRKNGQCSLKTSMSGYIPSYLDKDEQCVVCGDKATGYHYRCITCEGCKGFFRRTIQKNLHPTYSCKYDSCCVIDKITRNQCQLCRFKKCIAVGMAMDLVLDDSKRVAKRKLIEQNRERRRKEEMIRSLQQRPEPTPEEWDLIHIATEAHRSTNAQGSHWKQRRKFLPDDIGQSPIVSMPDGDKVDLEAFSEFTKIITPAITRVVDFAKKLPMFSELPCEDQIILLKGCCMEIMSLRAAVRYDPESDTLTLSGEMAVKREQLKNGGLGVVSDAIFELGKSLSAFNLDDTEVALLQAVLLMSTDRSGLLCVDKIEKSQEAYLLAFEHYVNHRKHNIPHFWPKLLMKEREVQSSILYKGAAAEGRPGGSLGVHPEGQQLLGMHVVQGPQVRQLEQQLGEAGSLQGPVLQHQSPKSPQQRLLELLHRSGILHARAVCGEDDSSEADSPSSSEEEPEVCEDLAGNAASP
Method in brief: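 Reporter transcript induction, read by capillary electrophoresis of 6-FAM-labelled RT-PCR products, reflects activity of a transfected THRa1-Gal4 fusion in HepG2 liver cells. Cells were dosed for 24 h; activity was fitted in the positive direction against DMSO.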

[19] = molecular target: human RAR-related Orphan Receptor beta (RORb), RORB (gene 6096) (UniProt Q92753); assay: ATG_RORb_TRANS: Attagene TRANS-FACTORIAL HepG2 Assay for human RAR-related Orphan Receptor beta (RORb) (AID 2283010)
human RAR-related Orphan Receptor beta (RORb), RORB (gene 6096), sequence (Q92753 whole entry, looked up, the tested form may be a part): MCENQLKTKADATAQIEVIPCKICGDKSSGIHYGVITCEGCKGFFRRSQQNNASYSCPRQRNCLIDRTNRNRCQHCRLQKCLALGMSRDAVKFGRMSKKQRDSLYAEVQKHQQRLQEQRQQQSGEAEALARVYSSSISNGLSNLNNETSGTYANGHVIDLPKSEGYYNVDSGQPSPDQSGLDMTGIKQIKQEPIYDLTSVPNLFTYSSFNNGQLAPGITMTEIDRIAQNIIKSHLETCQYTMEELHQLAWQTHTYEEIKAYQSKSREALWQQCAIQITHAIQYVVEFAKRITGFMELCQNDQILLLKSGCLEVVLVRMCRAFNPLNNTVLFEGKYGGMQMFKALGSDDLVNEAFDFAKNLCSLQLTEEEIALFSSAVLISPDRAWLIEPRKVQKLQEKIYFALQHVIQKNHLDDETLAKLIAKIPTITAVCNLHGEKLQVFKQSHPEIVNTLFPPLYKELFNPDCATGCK
Method in brief: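 HepG2 cells transiently transfected with GAL4-UAS reporter units expressing chimeric NR-Gal4 protein; reporter mRNA measured 24 h after dosing by RT-PCR, 6-FAM labelling and capillary electrophoresis. Gain-of-signal fitted relative to DMSO baseline.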

Measured: AC50

E-selectin (Homo sapiens), sequence (P16581 whole entry, looked up): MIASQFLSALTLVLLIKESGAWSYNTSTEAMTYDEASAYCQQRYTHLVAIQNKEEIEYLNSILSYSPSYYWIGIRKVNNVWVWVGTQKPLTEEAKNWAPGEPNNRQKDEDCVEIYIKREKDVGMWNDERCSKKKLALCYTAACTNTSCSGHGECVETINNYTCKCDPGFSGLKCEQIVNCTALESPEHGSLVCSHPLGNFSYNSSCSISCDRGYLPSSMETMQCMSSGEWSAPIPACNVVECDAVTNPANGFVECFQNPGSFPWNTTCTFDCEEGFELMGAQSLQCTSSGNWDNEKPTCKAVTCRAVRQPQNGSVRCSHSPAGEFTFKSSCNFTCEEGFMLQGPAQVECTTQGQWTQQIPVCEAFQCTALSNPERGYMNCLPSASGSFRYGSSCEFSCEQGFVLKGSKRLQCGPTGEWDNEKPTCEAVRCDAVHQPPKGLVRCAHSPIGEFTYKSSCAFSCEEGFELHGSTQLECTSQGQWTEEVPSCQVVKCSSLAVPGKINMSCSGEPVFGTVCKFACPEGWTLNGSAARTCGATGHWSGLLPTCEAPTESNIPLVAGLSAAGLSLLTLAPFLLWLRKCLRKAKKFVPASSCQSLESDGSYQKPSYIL

COc1cc(Cl)c(OC)cc1N
not listed: [16] | [17] | [18] | [19]
inactive: all other assays above

CCCCCC(C=O)=Cc1ccccc1
active: [1] 27.5 µM | [3] 30.9 µM | [6] 27.6 µM | [9] 73.8 µM | [10] 35.2 µM | [12] 31.5 µM | [13] 27.8 µM | [14] 36.6 µM | [15] 28.8 µM
inactive: [2] | [7] | [8] | [16] | [11]

CC(C=O)Cc1ccc(C(C)(C)C)cc1 (centres undefined)
active: [1] 40.7 µM | [3] 31.1 µM | [6] 79.1 µM | [7] 23.1 µM | [10] 30.8 µM | [12] 30.6 µM | [13] 20 µM | [14] 30.3 µM
inactive: [2] | [16] | [11] | [15]

CCCCCCCCCCCCCC(=O)OCC(O)CO (centres undefined)
inactive: [1] | [2] | [4] | [5] | [7] | [8] | [17] | [16] | [9] | [18]

COc1ccc(OC)c(N=Nc2c(O)ccc3ccccc23)c1
active: [7] 4.23 µM | [11] 2.11 µM | [12] 20 µM | [14] 10.9 µM
not listed: [5] | [8]
inactive: all other assays above

C[Si]1(C)O[Si](C)(C)O[Si](C)(C)O1
inactive: [1] | [2] | [4] | [5] | [6] | [7] | [8] | [19] | [16] | [18]

CCCCCCC(O)CCCCCCCCCCC(=O)O (centres undefined)
inactive: [4] | [5] | [7] | [8] | [17] | [16]
active: [1] 5.01 µM | [2] 12.1 µM | [6] 14.2 µM | [9] 22.7 µM

Nc1ccc(N)c2c1C(=O)c1ccccc1C2=O
inactive: [1] | [2] | [4] | [7] | [8] | [19] | [16] | [9] | [18]
active: [6] 11.3 µM

CCc1ccc(O)cc1
inactive: [1] | [2] | [4] | [6] | [19] | [16]
